Source: the supplement of paper PMC4166925
± gives the standard deviation of the averaged measurements. In all, about 33,000 sequences were measured (“E-score (dimensionless, -0.5 to 0.5)”: median about -0.049, highest 2% from about 0.37 on). This is one part of a sample in which the highest values are shown more often than they occur.

Tested on: T1, PmTbr T-box DNA-binding domain (GST fusion)
T1 sequence: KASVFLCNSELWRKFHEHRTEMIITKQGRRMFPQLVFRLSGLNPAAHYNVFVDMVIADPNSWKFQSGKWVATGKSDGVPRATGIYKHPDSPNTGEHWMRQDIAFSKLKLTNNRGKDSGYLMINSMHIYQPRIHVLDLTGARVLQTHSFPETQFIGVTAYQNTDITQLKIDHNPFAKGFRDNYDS
Assay: PBM E-score of 8-mer (E-score (dimensionless, -0.5 to 0.5)); Tbr is Tbrain of the sea star Patiria miniata (Pm) or the sea urchin Strongylocentrotus purpuratus (Sp); higher = stronger binding preference
Details: the construct has about 5 more residues each side
Procedure: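 Universal protein-binding microarray (Agilent AMADID 016060, 60-bp probes with a 35-bp variable region) incubated with 200 nM GST-fused Patiria miniata Tbr T-box DNA-binding domain (residues 272-466) in PBS pH 7.5. Scored for every ungapped 8-mer (given with its reverse complement) by the Universal PBM Analysis Suite as E-score (modified Wilcoxon-Mann-Whitney enrichment, range -0.5 to 0.5; >0.45 counts as bound) and Z-score of median probe intensity. Two replicate arrays (datasets 1 and 2).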
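Note: 200 nM protein in PBS on universal arrays averaged over duplicate arrays.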

Sequence | PBM E-score of 8-mer
CGAGGTGC | 0.457 ± 0.01
ACAACTGA | 0.172 ± 0.019
AACGTGTA | 0.156 ± 0.04
CACCTGCA | 0.4 ± 0.0099
GCTGACCC | -0.159 ± 0.14
CCTGACAA | 0.207 ± 0.027
AGTCCTAG | -0.0285 ± 0.042
CACAACAC | 0.387 ± 0.02
ACGCGTTC | 0.138 ± 0.014
CGCACAGA | -0.108 ± 0.087
CGTGTCTA | 0.0962 ± 0.0027
ATGTCATC | -0.0845 ± 0.035
AGCTTAGC | -0.0359 ± 0.0015
CGCGTGAC | 0.342 ± 0.0057
ACGTAATA | -0.234 ± 0.071
CAGGTGCC | 0.4 ± 0.0072
CCGAAGTA | -0.302 ± 0.021
AGTCGCAA | 0.147 ± 0.026
CTGCCAAA | 0.186 ± 0.061
TGTGATAA | 0.406 ± 0.046
ACGCTTCT | 0.106 ± 0.035
GATTCAGA | -0.206 ± 0.0085
GTAGTGCA | -0.21 ± 0.062
GATCCTGA | -0.144 ± 0.049
CGGGTGTA | 0.0538 ± 0.035

Sequence | PBM E-score of 8-mer
AATTCGCT | 0.00911 ± 0.0077
AAAGGTCC | 0.011 ± 0.046
CTTGGAAA | -0.0932 ± 0.023
CAAAGGTG | 0.436 ± 0.018
ATCGCACA | 0.3241 ± 0.00047
CGTGAGAG | 0.265 ± 0.0088
CGGCCAGA | -0.215 ± 0.011
CACCACCA | 0.201 ± 0.034
ACAGGTGC | 0.4412 ± 0.0022
CAATCGCC | -0.0698 ± 0.068
CGTGCCAA | 0.324 ± 0.0048
CTTGTCAC | 0.405 ± 0.015
CCACACCA | 0.29 ± 0.033
GACACCAC | 0.393 ± 0.016
CGTTCGCC | 0.0701 ± 0.066
GCTCCACA | -0.0189 ± 0.02
CGAAAGTC | 0.0804 ± 0.023
ATTTCACG | 0.319 ± 0.026
AAGTGTGA | 0.48967 ± 0.00029
GACTTCTC | 0.148 ± 0.065
GCACATCC | 0.136 ± 0.038
GAAGTTAA | 0.0494 ± 0.064
CGAGTTAG | -0.0558 ± 0.052
GAGTTGCC | 0.0293 ± 0.068
GGGCGCTA | 0.346 ± 0.018

Sequence | PBM E-score of 8-mer
ATAGGCCC | -0.141 ± 0.098
CACCTCGC | 0.458 ± 0.0073
GGTGTCCA | 0.294 ± 0.021
AGTTGTGA | 0.387 ± 0.017
CTGTGAGA | 0.314 ± 0.0081
ATTGTCGG | 0.0329 ± 0.01
CAAGAGTG | 0.154 ± 0.047
ACTCGCCA | 0.144 ± 0.015
AGTGATAA | 0.317 ± 0.052
AACACGAT | 0.291 ± 0.018
AATGTTAA | -0.0297 ± 0.11
AGGTGAGG | 0.428 ± 0.013
TATAGCAA | -0.0376 ± 0.033
AGAGTGAA | 0.0596 ± 0.056
AGAGCATC | -0.226 ± 0.1
AGGGTGAG | 0.137 ± 0.097
AGTGCGTA | 0.146 ± 0.048
GCCTGTGA | 0.107 ± 0.014
CATCCTCA | -0.0261 ± 0.11
AATCTCAC | 0.382 ± 0.0088
TTAGTGAA | -0.048 ± 0.037
CGAAAGCC | -0.0801 ± 0.046
ACAGATGA | 0.00068 ± 0.05
AAACTTCT | -0.236 ± 0.043
AATTCTAA | -0.128 ± 0.086

Sequence | PBM E-score of 8-mer
GGCTAGAC | -0.231 ± 0.029
GAGTTACA | 0.0401 ± 0.024
ACACTTAT | 0.387 ± 0.0076
ACAGGTGG | 0.331 ± 0.022
CGTGACTC | 0.0879 ± 0.021
CACTTGTA | 0.0949 ± 0.008
GGGCCTAA | -0.148 ± 0.024
AGTCACAC | 0.462 ± 0.0029
GATCACAC | 0.451 ± 0.014
CGTTGTTA | 0.157 ± 0.043
ATCACCTA | 0.392 ± 0.022
ACAGAGGC | 0.0769 ± 0.02
CAGTGCGC | -0.0646 ± 0.032
ACACACCC | 0.327 ± 0.015
CCATATAC | -0.00383 ± 0.065
CGCTGTTA | 0.0368 ± 0.0067
GTTGACAA | 0.3821 ± 0.0035
CACGTCCG | 0.26 ± 0.0099
GGGTGAAA | 0.0558 ± 0.043
ACGTGAGA | 0.349 ± 0.0086
CCGTTAGA | 0.0408 ± 0.021
ATCTTTTG | -0.2448 ± 0.0018
GACATCTC | -0.14 ± 0.016
CAACTGAG | 0.0533 ± 0.042
ATGAGGTG | 0.382 ± 0.018

Sequence | PBM E-score of 8-mer
GACTACCA | -0.0358 ± 0.082
GCACACAC | 0.219 ± 0.039
ATCACCAA | 0.17 ± 0.016
GCGGTAAC | -0.0299 ± 0.029
ATCTTACC | -0.327 ± 0.021
CATCTGCC | -0.176 ± 0.007
ATGTGTCG | 0.402 ± 0.0094
CGCTCGGC | -0.148 ± 0.02
ACGAGGTA | -0.046 ± 0.031
CAGTGTTA | 0.322 ± 0.0036
ACTGTTAA | 0.21 ± 0.045
ACGCGCGC | 0.157 ± 0.033
CCCAGGGG | -0.162 ± 0.093
TAATTCAA | -0.292 ± 0.037
CTCACCTC | 0.449 ± 0.009
ACACTCCG | 0.3818 ± 0.0019
CCCACCAA | -0.112 ± 0.048
ACTGCGAG | 0.179 ± 0.04
AGTGCGAA | 0.4725 ± 0.00067
GGATTAAC | 0.0329 ± 0.085
GCTTGTAA | -0.0775 ± 0.029
ACCGGTCC | -0.276 ± 0.048
GACGTCTC | -0.235 ± 0.013
GCGTGCCA | 0.163 ± 0.015
AAGCGAAA | -0.083 ± 0.07

Sequence | PBM E-score of 8-mer
CAACACCA | 0.392 ± 0.015
CAAGGGGC | -0.095 ± 0.021
CTCTGAGC | -0.0449 ± 0.047
AGTCGATA | 0.147 ± 0.016
ATTCACAA | 0.247 ± 0.024
ATGTCGGA | -0.0551 ± 0.054
AAACACCA | 0.268 ± 0.0077
ACGCAATC | -0.12 ± 0.013
AACGAGTC | -0.154 ± 0.018
GTGTGAAC | 0.4888 ± 0.0019
GGGTGCAA | 0.31 ± 0.0046
AAGAAAAC | -0.0889 ± 0.032
GCACCAGA | -0.03 ± 0.061
ATTTCGCG | 0.4125 ± 0.00097
CCTTCTCC | -0.0679 ± 0.015
CTTTTCTA | 0.0811 ± 0.085
CATCGCAC | 0.373 ± 0.023
GAGGCGCC | 0.269 ± 0.018
CCGTGCTA | 0.263 ± 0.0013
TGGGTGAA | -0.158 ± 0.043
AAGTGTAG | 0.147 ± 0.012
AACACATC | 0.378 ± 0.013
AACATTTG | 0.0235 ± 0.04
AAAGACGT | -0.108 ± 0.008
ATAGGTGC | 0.414 ± 0.0057

Sequence | PBM E-score of 8-mer
ATGGCACC | 0.387 ± 0.011
AATGTGCG | 0.27 ± 0.012
CCACCCTA | 0.0728 ± 0.0043
ATAGCTCC | -0.134 ± 0.022
ACACCAAG | 0.35 ± 0.005
ATGGACTG | -0.165 ± 0.016
ACGACACT | 0.298 ± 0.0045
ACGGTGCC | 0.158 ± 0.032
CACACCGC | 0.334 ± 0.027
CTGGCTTA | -0.275 ± 0.025
ATGAGCAG | -0.0322 ± 0.034
GTGACACA | 0.416 ± 0.0096
AGTGAGAA | 0.421 ± 0.025
GTGCTAGA | 0.382 ± 0.0098
ATGCGAGA | 0.144 ± 0.02
AAGTGATG | 0.28 ± 0.0076
CTGTCATA | 0.151 ± 0.011
AATCAACA | 0.231 ± 0.033
GCAAGCCA | -0.221 ± 0.037
GGCGCTAC | 0.346 ± 0.037
AGATAGAT | -0.217 ± 0.015
CAGGTGTA | 0.3628 ± 0.0011
